Records with an inconclusive call do not appear. Active and inactive are the calls of the source. Unless noted, the call rests on the fitted dose curve; in most records, active means well fitted curve in the direction sought with a large enough effect in the repeat runs; inconclusive means weak or mixed curves; inactive means no such curve, though single readings can be large; an effect the other way counts as inactive or inconclusive.
Legend:
[1] = qHTS assay to identify small molecule agonists of the hypoxia (HIF-1) signaling pathway - cell viability counter screen (AID 1224844; calls by dose curve; further: nearly all actives have a fitted effect of over 50% in size; further: potency means the concentration at half of the fitted maximal effect)
How it was run: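 Cells (HRE-bla ME-180, 2,000 per well) sat 5 hrs at 37C, got compound for 17 hrs, were read for CCF4-AM FRET, and were finally lysed with CellTiter-Glo for a 30 min room-temperature luminescence read.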

[2] = qHTS assay to identify small molecule agonists of H2AX (AID 1224845; active means well fitted activation curve with a large enough effect in the signal ratio in the repeat runs, not every such curve was filed as active; the % refers to the signal ratio)
How it was run: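 Wild-type CHO-K1 cells plated overnight, then exposed 3 hr at 37C to compounds at 15 concentrations (0.76% DMSO). Lysed, then HTRF anti-pH2AX(S139)-cryptate/anti-H2AX-d2 detection after 24 hr at room temperature; emissions 665 and 620 nm.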

[3] = qHTS assay to identify small molecule agonists of H2AX - cell viability counter screen (AID 1224847; calls by dose curve; further: top concentration of the series differs between compounds; nearly all actives have a fitted effect of over 30% in size)
How it was run: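 For this counter screen, overnight-attached CHO-K1 cells received test compounds (15 concentrations, 0.76% DMSO final); 3 hr later at 37C, CellTiter-Glo reagent was added and luminescence recorded after 30 min at room temperature.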

[4] = qHTS RealTime-Glo MT Cell Viability Assay in HepG2 cells - 24 hour (AID 1224867); further: nearly all actives have a fitted effect of over 50% in size; further: potency means the concentration at half of the fitted maximal effect
How it was run: (§1)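 HepG2 cells were seeded at 600 cells/well together with NanoLuc luciferase and a cell-permeant prosubstrate, preincubated 5 h at 37 C/5% CO2, then pin-dosed with compounds in DMSO. Nonlytic luminescence from viable cells was read at each time point.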

[5] = A CellTox Green Cytotoxicity Assay to monitor cytotoxicity in HEK293 cells - 0 hour (AID 1224869); further: nearly all actives have a fitted effect of over 50% in size
How it was run: (§2)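 Fluorescence intensity, read at 0, 8, 16, 24, 32 and 40 h of compound treatment, reflected dye binding to DNA of dead HEK293 cells; compounds (23 nL, DMSO) were added 5 h after plating cells with reagent.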

[6] = qHTS RealTime-Glo MT Cell Viability Assay in HepG2 cells - 40 hour (AID 1224870); further: nearly all actives have a fitted effect of over 50% in size; further: potency means the concentration at half of the fitted maximal effect
How it was run: (§3)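 HepG2 cells mixed with RealTime-Glo MT reagents (NanoLuc plus cell-permeant prosubstrate) were seeded at 600 cells/well, incubated 5 h at 37 C/5% CO2, then pinned with compounds in DMSO; nonlytic luminescence tracked viability during 40 h treatment.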

[7] = qHTS RealTime-Glo MT Cell Viability Assay in HEK293 cells - 16 hour (AID 1224872); further: nearly all actives have a fitted effect of over 50% in size; further: potency means the concentration at half of the fitted maximal effect; on activity change, negative = cytotoxicity: top concentration of the series differs between compounds
How it was run: (§4)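 HEK293 cells were seeded at 600 cells/well together with NanoLuc luciferase and cell-permeant prosubstrate, preincubated 5 h at 37 C/5% CO2, then given compound in DMSO by pintool. Luminescence from viable-cell prosubstrate reduction was read repeatedly over 40 h.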

[8] = qHTS RealTime-Glo MT Cell Viability Assay in HepG2 cells - 8 hour (AID 1224873); further: nearly all actives have a fitted effect of over 55% in size
How it was run: as §3

[9] = qHTS RealTime-Glo MT Cell Viability Assay in HEK293 cells - 40 hour (AID 1224874); settings: RealTime-Glo luminescence; max response: hits give low values; further: nearly all actives have a fitted effect of over 50% in size; further: potency means the concentration at half of the fitted maximal effect
How it was run: (§5)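 Viable HEK293 cells reduce a cell-permeant prosubstrate; the product diffuses out and is consumed by NanoLuc in the medium to give light. Compounds went in after a 5 h incubation and plates were read over the treatment course.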

[10] = A CellTox Green Cytotoxicity Assay to monitor cytotoxicity in HEK293 cells - 24 hour (AID 1224875); further: nearly all actives have a fitted effect of over 45% in size
How it was run: as §2

[11] = A CellTox Green Cytotoxicity Assay to monitor cytotoxicity in HepG2 cells - 16 hour (AID 1224876); further: nearly all actives have a fitted effect of over 45% in size; further: potency means the concentration at half of the fitted maximal effect
How it was run: (§6)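 Using 1536-well format, dye-containing HepG2 suspension was seeded, allowed 5 h at 37 C/5% CO2, dosed by pintool with compounds, positive and negative controls, and imaged for fluorescence across 40 h.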

[12] = qHTS RealTime-Glo MT Cell Viability Assay in HepG2 cells - 32 hour (AID 1224877); further: nearly all actives have a fitted effect of over 55% in size; further: potency means the concentration at half of the fitted maximal effect
How it was run: as §1

[13] = A CellTox Green Cytotoxicity Assay to monitor cytotoxicity in HepG2 cells - 24 hour (AID 1224878); further: nearly all actives have a fitted effect of over 45% in size
How it was run: as §6

[14] = A CellTox Green Cytotoxicity Assay to monitor cytotoxicity in HepG2 cells - 40 hour (AID 1224879); further: nearly all actives have a fitted effect of over 40% in size; further: potency means the concentration at half of the fitted maximal effect
How it was run: as §6

[15] = qHTS RealTime-Glo MT Cell Viability Assay in HEK293 cells - 0 hour (AID 1224880); further: nearly all actives have a fitted effect of over 45% in size; further: potency means the concentration at half of the fitted maximal effect; on activity change, negative = cytotoxicity: top concentration of the series differs between compounds
How it was run: as §5

[16] = qHTS RealTime-Glo MT Cell Viability Assay in HEK293 cells - 32 hour (AID 1224868); further: nearly all actives have a fitted effect of over 50% in size; further: potency means the concentration at half of the fitted maximal effect; on activity change, negative = cytotoxic: top concentration of the series differs between compounds
How it was run: as §4

[17] = A CellTox Green Cytotoxicity Assay to monitor cytotoxicity in HEK293 cells - 40 hour (AID 1224871); further: nearly all actives have a fitted effect of over 45% in size
How it was run: as §2

[18] = qHTS assay to identify small molecule antagonists of the estrogen related receptor (ERR) signaling pathway from Tox21 library (AID 1224848); further: nearly all actives have a fitted effect of over 50% in size; further: potency means the concentration at half of the fitted maximal effect
How it was run: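 Screening used an ERR reporter line supplied by NTP, exposed for 18 h at 37 C to library compounds delivered in DMSO. Signal was luciferase luminescence developed with ONE-Glo at room temperature for 30 min.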

[19] = qHTS assay to identify small molecule agonists of the estrogen related receptor (ERR) signaling pathway from Tox21 library (AID 1224849; calls by dose curve; further: nearly all actives have a fitted effect of over 15% in size); settings: ERR reporter cell line, ONE-Glo luciferase, 18 h; at 92.4 µM (top of the series) unless noted
How it was run: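 Screening used an NTP-provided ERR luciferase cell line. Compounds in DMSO were added 6 h after seeding and left 18 h at 37 C before a 30 min ONE-Glo step and luminescence reading.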
On the % scale 0 is the no-effect control and ±100 the full control effect.

COc1ccnc(CS(=O)c2nc3ccc(OC(F)F)cc3[nH]2)c1OC (configuration not stated)
inactive: Potency [1] | Potency [2] | Potency [3] | Potency [4] | Potency [5] | Potency [6] | Potency [7] | Potency [8] | max response [9] -16.2% | Potency [10] | Potency [11] | Potency [12] | Potency [13] | Potency [14] | Potency [15]

CN1CCN(C(c2ccccc2)c2ccccc2)CC1
inactive: Potency [1] | Potency [2] | Potency [3] | Potency [4] | Potency [16] | Potency [5] | Potency [6] | Potency [17] | Potency [7] | Potency [8] | max response [9] -1.32% | Potency [10] | Potency [11] | Potency [12] | Potency [13] | Potency [14] | Potency [15]

COc1cccc(N(C)C(=S)Oc2ccc3c(c2)CCCC3)n1
inactive: Potency [1] | Potency [2] | Potency [3] | Potency [16] | Potency [5] | Potency [6] | Potency [17] | Potency [7] | Potency [8] | max response [9] -20.4% | Potency [10] | Potency [11] | Potency [12] | Potency [13] | Potency [14] | Potency [15]

C/C=C(/C(=C/C)c1ccc(OC(C)=O)cc1)c1ccc(OC(C)=O)cc1
inactive: Potency [1] | Potency [2] | Potency [3] | Potency [4] | Potency [16] | Potency [6] | Potency [17] | Potency [7] | Potency [10] | Potency [11] | Potency [12] | Potency [14] | Potency [15]

OCc1cc(C(O)CNCCCCCCOCCCCc2ccccc2)ccc1O (configuration not stated)
inactive: Potency [1] | Potency [2] | Potency [3] | activity change, positive = activation [19] -29.9% [at 42.5 µM] | Potency [8] | Potency [15]
active: Potency [18] 21.1 µM | Potency [16] 21.3 µM | Potency [9] 23.9 µM | Potency [11] 23.9 µM | Potency [14] 23.9 µM

CCCCCCc1ccc(-c2ccc(C#N)cc2)cc1
inactive: Potency [1] | Potency [2] | Potency [18] | activity change, positive = activation [19] 1.68% | Potency [4] | Potency [16] | Potency [5] | Potency [6] | Potency [7] | Potency [8] | max response [9] -15.1% | Potency [10] | Potency [11] | Potency [12] | Potency [13] | Potency [14] | Potency [15]

C[N+](C)(C)CCOC(=O)CCC(=O)OCC[N+](C)(C)C
inactive: Potency [1] | Potency [2] | Potency [3] | Potency [4] | Potency [5] | Potency [6] | Potency [17] | Potency [7] | Potency [8] | max response [9] 3.39% | Potency [10] | Potency [11] | Potency [12] | Potency [14] | Potency [15]

CN(C)C(=O)NC1(c2ccccc2)CCN(CC[C@@]2(c3ccc(F)c(F)c3)CN(C(=O)c3ccccc3)CCO2)CC1
inactive: Potency [1] | Potency [2] | Potency [3] | activity change, positive = activation [19] -22.6% | Potency [4] | Potency [5] | Potency [6] | Potency [17] | Potency [8] | Potency [10] | Potency [11] | Potency [12] | Potency [13] | Potency [15]

CCOC(=O)NCCOc1ccc(Oc2ccccc2)cc1
active: Potency [18] 19.3 µM | Potency [16] 21.9 µM | Potency [9] 21.9 µM
inactive: Potency [1] | Potency [2] | activity change, positive = activation [19] -42.2% | Potency [4] | Potency [5] | Potency [6] | Potency [17] | Potency [8] | Potency [10] | Potency [11] | Potency [12] | Potency [14] | Potency [15]

CCCCCCOC(=O)NC(=N)c1ccc(NCc2nc3cc(C(=O)N(CCC(=O)OCC)c4ccccn4)ccc3n2C)cc1
active: Potency [1] 23.9 µM | Potency [18] 13.3 µM | Potency [16] 10.7 µM | Potency [7] 9.52 µM | Potency [9] 10.7 µM | Potency [14] 23.9 µM
inactive: Potency [2] | activity change, positive = activation [19] -64.4% [at 42.5 µM] | Potency [5] | Potency [6] | Potency [17] | Potency [10] | Potency [11]

COC(=O)C1=C(C)NC(COC(N)=O)=C(C(=O)OC(C)C)C1c1cccc(Cl)c1Cl (configuration not stated)
inactive: Potency [1] | Potency [2] | activity change, positive = activation [19] -36.5% [at 42.5 µM] | Potency [5] | Potency [17] | Potency [10]
active: Potency [18] 26.6 µM | Potency [4] 23.9 µM | Potency [16] 26.8 µM | Potency [7] 26.8 µM | Potency [9] 26.8 µM | Potency [12] 19 µM | Potency [15] 2.68 µM

COc1ccc(C(=O)N2CCN(CC(=O)N3CCOCC3)CC2)cc1
inactive: Potency [1] | Potency [2] | Potency [18] | activity change, positive = activation [19] 4.84% [at 42.5 µM] | Potency [4] | Potency [16] | Potency [5] | Potency [6] | Potency [17] | Potency [7] | Potency [8] | max response [9] 2.37% | Potency [10] | Potency [11] | Potency [12] | Potency [13] | Potency [14] | Potency [15]

C[N+]1(CC2COC(c3ccccc3)(C3CCCCC3)O2)CCCCC1 (configuration not stated)
active: Potency [6] 23.9 µM
inactive: Potency [1] | Potency [2] | Potency [3] | Potency [18] | activity change, positive = activation [19] -8.13% [at 42.5 µM] | Potency [5] | Potency [17] | Potency [7] | Potency [8] | Potency [10] | Potency [11] | Potency [13] | Potency [14] | Potency [15]

C/C(=C(\CCOP(=O)(O)O)SC(=O)c1ccccc1)N(C=O)Cc1cnc(C)nc1N
inactive: activity change, negative = cytotoxicity [1] -1.24% [at 6.97 µM] | activation (H2AX phosphorylation) [2] -0.259% [at 14 µM] | activity change, negative = cytotoxicity [3] 0.972% [at 14 µM] | activity change, negative = cytotoxicity [4] 1.32% [at 6.97 µM] | activity change, negative = cytotoxic [16] 2.89% [at 6.97 µM] | cytotoxicity [5] 0.458% [at 6.97 µM] | activity change, negative = cytotoxic [6] -0.476% [at 6.97 µM] | activity change, negative = cytotoxicity [7] 2.81% [at 6.97 µM] | max response [9] 6.16% | activity change [10] -4.36% [at 6.97 µM, hits give high values] | cytotoxicity increase [11] 0.668% [at 6.97 µM] | cytotoxicity [13] -0.377% [at 6.97 µM] | cytotoxicity increase [14] -0.293% [at 6.97 µM] | activity change, negative = cytotoxicity [15] 2.7% [at 6.97 µM]

— PubChem BioAssay (Tox21)
